Assay outcomes as filed in PubChem BioAssay.
Cycloheximide cs: affects cycloheximide protein synthesis inhibition readout, counter-screen. AID 2314. cell reporter, cycloheximide protein synthesis inhibition counterscreen. 300,000 compounds, 12% hits. max response, %; in the data active = max response mostly above about 13%, no sharp cut-off; inactive = mostly below about 14%; also: read at 38.3 µM for the half of the compounds with a filed dose; 0% is about no effect
Pf growth 48h: P. falciparum growth inhibition at 48 hours (one generation). Potency, µM (doses to about 28.7 µM), inactives show top-dose activity change, negative = inhibition, usual class: inhibitors. P. falciparum luciferase growth in erythrocytes, 48 h. 310,000 compounds, 5.9% hits. AID 504832; also: potency is read from the fitted curve at half-maximal effect; % is scaled to controls: 0 for no effect and ±100 for the full control effect
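Growth was read as firefly luciferase luminescence after a 48 h, 37 C, 5% CO2 exposure of compounds to reporter-bearing P. falciparum cultures (0.1% parasitemia, 2% hematocrit final) in Albumax-supplemented RPMI 1640.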
Shiga inhibitor: Shiga toxin inhibition; Vero cells, Shiga toxin protein synthesis inhibition reporter; inhibition, % at 38.7 µM; 290,000 compounds, 9.2% hits; in the data active = inhibition mostly above about 28%, no sharp cut-off; inactive = mostly below about 43%; also: 0% is about no effect
LmPK inhibitor: blocks Leishmania mexicana pyruvate kinase activity; Q27686; purified LmPK, Kinase-Glo ATP luminescence, 1 h; Potency, µM (highest dose often 57.5 µM), inactives show at the highest dose activity change, negative = inhibition, actives largely listed as inhibitors; 290,000 compounds, 0.37% hits; AID 1721; also: potency is read from the fitted curve at half-maximal effect; % is scaled to controls: 0 for no effect and ±100 for the full control effect
Target sequence (Q27686 whole entry, looked up): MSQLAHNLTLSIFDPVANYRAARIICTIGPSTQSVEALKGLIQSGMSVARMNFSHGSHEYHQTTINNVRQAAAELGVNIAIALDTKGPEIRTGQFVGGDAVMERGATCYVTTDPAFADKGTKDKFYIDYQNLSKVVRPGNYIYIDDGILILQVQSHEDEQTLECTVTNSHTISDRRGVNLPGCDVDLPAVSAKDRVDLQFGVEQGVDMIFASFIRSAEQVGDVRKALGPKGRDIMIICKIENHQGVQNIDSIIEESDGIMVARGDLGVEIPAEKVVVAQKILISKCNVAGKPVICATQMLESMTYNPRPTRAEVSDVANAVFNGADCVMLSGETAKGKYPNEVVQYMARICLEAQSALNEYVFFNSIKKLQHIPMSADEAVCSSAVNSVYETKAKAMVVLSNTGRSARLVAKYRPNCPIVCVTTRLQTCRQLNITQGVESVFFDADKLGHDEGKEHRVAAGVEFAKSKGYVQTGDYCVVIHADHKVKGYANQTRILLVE
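Pyruvate kinase activity monitored as ATP production (luciferase luminescence). Conditions: 0.1 nM enzyme, 0.5 mM PEP, 0.1 mM ADP, 1 h, RT; normalized against uninhibited and no-enzyme wells.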
Pf growth 96h: P. falciparum growth inhibition at 96 hours | P. falciparum luciferase reporter growth, 96 h | Potency, µM (series often up to 28.7 µM), for inactives: at the top dose activity change, negative = inhibition, most hits filed as inhibitors | 320,000 compounds, 6.9% hits | AID 504834; also: potency is read from the fitted curve at half-maximal effect; % is scaled to controls: 0 for no effect and ±100 for the full control effect
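Infected RBCs, 2% Hct / 0.05% parasitemia final; luciferase-reporter P. falciparum; cpd 96 h, 37 C, 5% CO2; luciferase detection reagent; luminescence.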
* marks the source's active call; other numbers are inactive results; ? = inconclusive; nt = no result shown; [ ] = dose if it differs, or a comment. Rows were chosen to be rich in hits. Some 22% of all compounds tested hit in one or more screens of this group. Unless noted, calls follow the shape of the dose curve; as a rule, active = well fitted inhibition curve with a large enough effect; inconclusive = small, poorly fitted or top-dose-only effect, or another doubt; inactive = no such curve, though single readings can be large or run the other way.

SMILES	Cycloheximide cs	Pf growth 48h	Shiga inhibitor	LmPK inhibitor	Pf growth 96h
O=C(CSc1nnc2c(n1)[nH]c1ccccc12)Nc1ccc(N2CCOCC2)cc1	-1	-23%	4	0%	-7%
CCCCCCC1CC(=O)NC(=S)N1 (centres undefined)	9	29%	-1	-14%	4%
Cc1cc(N=Nc2ccc(C)c(N=Nc3cc(C)c(N)cc3N)c2)c(N)cc1N	62*	84%	76*	20µM*	134%
NC(N)=NC(N)=Nc1ccc2ccccc2c1	7	?	15	-4%	?
COc1ccc(-c2csc3ncnc(N4CCN(c5cccc(OC)c5)CC4)c23)cc1	-2	?	10	2%	?
CN(CC(=O)Nc1ccccc1Cl)C1CCCCC1	7	32%	15	0%	?
O=c1[nH]c(/C=C/c2ccc(Br)cc2)nc2ccccc12	45*	76%	85*	2%	0%
Cc1cccc(C)c1OC(=O)CN1C(=O)c2ccccc2C1=O	-5	139%	15	1%	0%
COc1ccc(NC(=O)c2cc(S(=O)(=O)N3CCCCC3)ccc2OC)cc1	-3	-3%	-1	3%	?
O=C(N/N=C/c1ccc(F)cc1)c1cccc(NC(=O)c2ccc(F)cc2)c1	34*	?	100*	-1%	?
O=c1[nH]c(O)c(/C=C2\C=Nc3ccccc32)[nH]1	18*	24%	13	-1%	41%
Clc1cccc(/C=N/Nc2nc(Cl)nc3ccccc23)c1	48*	?	122*	5%	-83%
Cc1ccc(/C(=N/Nc2ncnc3ccccc23)C(=O)O)cc1	80*	76%	93*	-5%	-5%
CCCCc1nc2c(c3c1C[C@H](C)OC3)CN(C(=O)NCCCC(=O)OCC)CC2	nt	nt	nt	-16%[11.5 µM]	nt
OC(CN1CCN(c2ccc(F)cc2)CC1)c1ccc(Cl)cc1 (centres undefined)	-2	nt	-7	-3%	13µM*
Cc1cccc(C2c3[nH]c4ccccc4c3CCN2Cc2cnn(-c3ccc(F)cc3)c2)n1 (centres undefined)	-1	10µM*	-9	8%	22%
Cc1ccc(NC(=O)N2CCC(=O)N2)cc1	37*	26%	77*	-5%	48%
CC1CCN(CCCNC(=O)c2cc3sccc3n2C)CC1	-6	8%	-18	-1%	-3%
O=C(N/N=C/c1cccnc1)c1cc(-c2ccccc2OCc2ccccc2)n[nH]1	-2	10µM*	26	0%	?
CCN(CC)c1ccc(/C=C/c2nc3ccccc3s2)cc1	40*	209%	127*	-2%	78%
Cc1ccc(C)c(S(=O)(=O)NCc2ccc(C(=O)N3CC(C)OC(C)C3)cc2)c1 (centres undefined)	-7	-9%	-5	-2%	?
CCN1/C(=C/C=C/C=C/C=C/c2sc3ccccc3[n+]2CC)Sc2ccccc21	-2	?	-14	-5%	15%
CNC(=O)Oc1ccc(-c2cn3cc(C)ccc3n2)cc1	-2	-81%	6	-22%	?
Cc1ccc(S(=O)(=O)N(C)CCCC(=O)NC(C)(C)C)cc1	-2	-1%	-5	-4%	29%
COc1nc(NCCc2ccc(OC)c(OC)c2)nc(OC)n1	1	-9%	-7	-2%	nt
SMILES	Cycloheximide cs	Pf growth 48h	Shiga inhibitor	LmPK inhibitor	Pf growth 96h
c1ccc(Sc2ncnc3ccccc23)cc1	12*	?	36	-5%	?
COc1ccc(-n2ccnc2SCC(=O)NCc2ccc(F)cc2)c(OC)c1	11	13%	-12	2%	41%
CC(NC(=O)c1ccc(C(C)(C)C)cc1)C(c1cccs1)N1CCOCC1 (centres undefined)	-2	13µM*	-9	6%	12µM*
O=C(/C=C/N1CCOCC1)c1ccc(-c2ccccc2)cc1	42*	53%	50	-1%	nt
CCOC(=O)C1(Cc2cccc(OC)c2)CCN(Cc2cnc(C)s2)CC1	0	?	20	-1%	9.3µM*
Clc1ccccc1Cn1nc(-c2ccccc2)nc1-c1ccccc1	18*	-5%	13	-4%	38%
CCCCCn1c(SCc2cccc(C)c2)nc2c1c(=O)[nH]c(=O)n2C	1	?	-3	4%	9.3µM*
Cc1cc(C)c(O)c(NC(=S)NC(=O)Cc2ccccc2)c1	-1	?	5	-3%	?
O=C(Nc1ccn(C2CC(OC(=O)c3ccccc3)C(CO)O2)c(=O)n1)c1ccccc1 (centres undefined)	-2	?	-4	0%	6%
COc1ccc(CCNC(=O)[C@H](C)N2C(=O)N3CCc4c([nH]c5ccccc45)[C@@]3(C)C2=O)cc1OC	7	?	17	-5%	-5%
CCOc1ccc(NC(=O)C2C3CC/C=C\CCC32)cc1 (centres undefined)	17*	77%	35	4%	?
COc1ccc(-c2cc(C(F)(F)F)nc(SCC(=O)NCc3cccs3)n2)cc1	7	12µM*	9	-1%	?
O=C(COc1ccc(F)c(Cl)c1)c1ccc[nH]1	36*	20%	40	-7%	?
Cc1cn2c(=O)c(C(=O)N3CCN(c4ccccc4F)CC3)cnc2s1	nt	27%	nt	nt	27%
COc1ccc(Cl)cc1C(=O)Nc1ccc(NC(C)=O)cc1	3	-10%	-2	3%	35%
O=C(COc1ccccc1)NC1CCCCC1	11	7%	-7	-3%	15%
C/C(=N\NC(=O)COc1cccc(C)c1)c1ccc2ccccc2c1O	-1	?	7	-1%	2.6µM*
O=C(Nc1nnc(SCc2ccccc2)s1)c1cccc([N+](=O)[O-])c1	5	10%	11	-9%	-2%
O=C(Nc1cccnc1)c1ccc2c(c1)C(=O)N(CC1CCCO1)C2=O (centres undefined)	1	10%	-1	-3%	-5%
CCn1c(CCNC(=O)c2cccs2)nnc1SCC(=O)Nc1nc(-c2ccccc2)cs1	2	12µM*	33	-1%	?
Cc1cc(C)cc(NC(=O)[C@@H](NC(=O)c2ccco2)C(C)C)c1	-2	0%	3	-4%	-8%
COCc1cc(CNC(=O)C2CCC(=O)N(Cc3ccccc3F)C2)[nH]n1 (centres undefined)	11	12%	33	0%	23%
O=C(OCc1ccccn1)c1ccc(COc2ccc3ccccc3c2)o1	45*	82%	66*	5%	220%
